Source: PubChem BioAssay (NCATS)
Records with an inconclusive call do not appear. The source made the active and inactive calls. Calls follow the shape of the dose curve; as a rule, active = well fitted inhibition curve with a large enough effect; inconclusive = small, poorly fitted or top-dose-only effect; inactive = flat fitted curve, though single readings scatter.

Columns and labels:
Experiment in all cases: Cytotoxic Profiling of Annotated Libraries Using Quantitative High-Throughput Screening (AID 1296008); also: nearly all actives have a fitted effect of over 60% in size
Settings in all cases: Five cell lines viability, CellTiter-Glo ATP luminescence, 48-72 h; max response: hits give low values
CRL-7250 = normal cell line; test system: CRL-7250
Summary of the method: (§1)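 Compounds were pin-transferred onto cells and incubated 48 or 72 hr at 37 degree Celsius, 95% humidity. CellTiter-Glo was added, plates sat 10 min at room temperature, then ATP-coupled luminescence was imaged as the viability read-out.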

HEK293 = test system: HEK293
Summary of the method: as §1

HaCat = test system: HaCat
Summary of the method: as §1

KB-3-1 = test system: KB-3-1
Summary of the method: as §1

NIH3T3 = test system: NIH3T3
Summary of the method: as §1

Measured: max response
% is scaled to controls: 0 for no effect and ±100 for the full control effect.

CC(C)C(=O)O[C@@H]1[C@@H](O)[C@@H](O[C@H]2O[C@H](CO)[C@@H](O)[C@H](O)[C@H]2O)O[C@H](CO)[C@H]1O
inactive: CRL-7250 -2.11% | HEK293 | HaCat | KB-3-1 3.97% | NIH3T3 1.16%

C[C@@H]1O[C@@H](O[C@H]2[C@H](OC(=O)[C@]34CCC(C)(C)C[C@H]3C3=CCC5[C@@]6(C)C[C@H](O)[C@H](O[C@@H]7O[C@H](CO[C@@H]8OC[C@H](O)[C@H](O)[C@H]8O)[C@@H](O)[C@H](O)[C@H]7O)C(C)(C)C6CC[C@@]5(C)[C@]3(C)C[C@H]4O)OC[C@@H](O)[C@@H]2O)[C@H](O)[C@H](O[C@@H]2OC[C@](O)(CO)[C@H]2O)[C@H]1O[C@@H]1OC[C@H](O)[C@H](O[C@@H]2OC[C@@H](O)[C@H](O)[C@H]2O)[C@H]1O (stereo not given in full)
inactive: CRL-7250 -6.86% | HEK293 | HaCat | KB-3-1 | NIH3T3 -1.57%

CC1(C(=O)O)CCCC2(C)C1CCC13CC(CCC21)C1(CO)OC31 (stereo not given)
inactive: CRL-7250 -3.21% | HEK293 | HaCat | KB-3-1 2.68% | NIH3T3

C[C@@H]1O[C@@H](O[C@@H]2[C@@H](O)[C@H](O[C@@H]3[C@@H](O)[C@@H](O)[C@H](O[C@H]4[C@H](OC(=O)[C@]56CCC(C)(C)C[C@H]5C5=CCC7[C@@]8(C)C[C@H](O)[C@H](O[C@@H]9O[C@H](C(=O)O)[C@@H](O)[C@H](O)[C@H]9O)[C@@](C)(CO)C8[C@H](O)C[C@@]7(C)[C@]5(C)CC6)OC[C@H](O)[C@@H]4O)O[C@H]3C)OC[C@H]2O)[C@H](O)[C@H](O)[C@H]1O (stereo not given in full)
inactive: CRL-7250 -17.9% | HEK293 | HaCat | KB-3-1 2.1% | NIH3T3
